Sampled rows, rich in hits. Any-hit rate of the full collection: about 6.8%.
DPM-DC inhibit – S. pneumoniae DPM-DC inhibitors, primary screen, biochemical, PK/LDH-coupled NADH fluorescence | diphosphomevalonate decarboxylase (Streptococcus pneumoniae D39) | purified DPM-DC | calls only at 10 µM | hit rate 0.49% among 65,000 | AID 556, 2006;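 active = the 320 compounds with the highest percent inhibition in the single-dose primary screen, excluding strongly autofluorescent ones, cut at about 32% in these data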;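 note: kinetic rate of NADH fluorescence loss reporting ADP formed by the decarboxylase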
PMK inhibit – S. pneumoniae PMK inhibitors, primary screen, biochemical, mevalonate pathway, pilot trial included | phosphomevalonate kinase (Streptococcus pneumoniae D39) | purified PMK, PK/LDH-coupled NADH absorbance 340 nm | inhibition, % at 10 µM | hit rate 0.49% among 65,000;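 active = top-ranked compounds by inhibition in the single 10 µM screen, taking a fixed number of the strongest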;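 note: 0% = full reaction with DMSO carrier and 100% = background rate without enzyme reaction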
Fluor 339 460 – intrinsic fluorescence of library compounds, ex339/em460 – biochemical, MLSMR library, data from DPM-DC assay, artefact control, profiling panel | compound autofluorescence, ex339/em460 nm, NADH buffer; active compounds read high; 1 = no-compound wells, NADH background | fluorescence fold increase at 10 µM | hit rate 5.5% among 65,000;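 active = at 10 µM, mean starting fluorescence two-fold or more over control wells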;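 note: signal is the first read of a kinetic run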
A340 absorber – compound light absorbance at 340 nm, profiling panel, artefact control, biochemical, MLSMR library, data from PS, PMK, MK assays. AID 708, 2007. compound absorbance at 340 nm, fold over control. 65,000 tested, under 10 active. fold change at 10 µM;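 active = at 10 µM dose, initial 340 nm absorbance at least 2 fold that of control wells; inactive = change under 2 fold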;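 note: initial absorbance extrapolated from kinetic A340 decline of NADH oxidation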
Spn MK inh – S. pneumoniae MK inhibitors, primary screen, biochemical, PK/LDH-coupled NADH absorbance; purified MK, PK/LDH-coupled NADH absorbance 340 nm; inhibition, % at 10 µM; hit rate 0.48% among 65,000;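 active = ranked among the strongest by inhibition in the single 10 µM screen, a fixed top-ranked set picked for dose follow-up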
NADH enzymes – inhibitors of PK/LDH coupling enzymes, profiling panel, artefact control, biochemical, MLSMR library. coupled PK/LDH NADH assays, four targets. IC50, µM (highest dose often 10 µM), for inactives: at the top dose inhibition. hit rate 0.02% among 65,000;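 active = single-dose screening hits from any of four coupled enzyme assays that gave an IC50 when retested across doses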;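 note: the DPM-DC format reads NADH fluorescence rather than 340 nm absorbance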
Numbers without * were called inactive.

Screening Cc1ccc2cc(C#N)c(NCc3ccco3)nc2c1 returned PMK inhibit 11, Fluor 339 460 3.8*, A340 absorber 1, Spn MK inh 9 and NADH enzymes 10%.
`COc1ccccc1-c1c(C)oc2cc(OC(=O)c3ccco3)ccc2c1=O` gave DPM-DC inhibit inactive, PMK inhibit 1, Fluor 339 460 2.1*, A340 absorber 1.1, Spn MK inh 15 and NADH enzymes 14%.
Screening CN(C)C(=O)COc1ccc2cc(-c3ccccc3)c(=O)oc2c1 returned PMK inhibit 7, Fluor 339 460 3*, A340 absorber 1.1, Spn MK inh 7 and NADH enzymes 4%.
CCOC(=O)Cn1nnnc1C(CC)N(Cc1cccs1)Cc1cc2ccc(OC)cc2[nH]c1=O (configuration not stated) was read as DPM-DC inhibit inactive, PMK inhibit 8, Fluor 339 460 1.2, A340 absorber 1.1, Spn MK inh 2 and NADH enzymes 7%.
`C=CCn1c(SC/C=C/c2ccccc2)nnc1-c1sc(N)nc1C` gave DPM-DC inhibit inactive, PMK inhibit 3, Fluor 339 460 1.1, A340 absorber 1, Spn MK inh 1 and NADH enzymes 1%.
Screening Cc1nc2sccn2c(=O)c1CCN1CCC(=C(c2ccccc2)c2ccc(F)cc2)CC1 returned DPM-DC inhibit inactive, PMK inhibit 11, Fluor 339 460 1.1, A340 absorber 0.99, Spn MK inh 7 and NADH enzymes 3%.
Nc1nc(N)c2sc3nc4c(cc3c2n1)CCC4 was read as DPM-DC inhibit active, PMK inhibit 0, Fluor 339 460 3.2*, A340 absorber 1.1, Spn MK inh 4 and NADH enzymes 13%.
For COc1cccc(CNC(=O)C2CCCN(c3nn4c(=O)cc(C)nc4s3)C2)c1 (configuration not stated) the results were DPM-DC inhibit inactive, PMK inhibit 27*, Fluor 339 460 1.1, A340 absorber 1, Spn MK inh 0 and NADH enzymes 9%.
Screening COc1cccc(C(=O)Nc2ccc(S(=O)(=O)NCc3ccco3)cc2)c1 returned DPM-DC inhibit inactive, PMK inhibit 9, Fluor 339 460 1.1, A340 absorber 0.98, Spn MK inh 6 and NADH enzymes 5%.
For CC(=O)Nc1cccc(-c2nc3ccc(NC(C)=O)cc3[nH]2)c1 the results were PMK inhibit 6, Fluor 339 460 4.9*, A340 absorber 1, Spn MK inh 4 and NADH enzymes 5%.
CCCCCCn1c(NCC)nc2c1c(=O)n(C)c(=O)n2C was read as DPM-DC inhibit inactive, PMK inhibit 7, Fluor 339 460 1.1, A340 absorber 1, Spn MK inh 9 and NADH enzymes 5%.
COc1ccc(CN2CCN(c3ncccn3)CC2)c(OC)c1 was read as DPM-DC inhibit inactive, PMK inhibit 16, Fluor 339 460 1.1, A340 absorber 1.1, Spn MK inh 49* and NADH enzymes 22%.
Screening Cc1cc(C)nc(SCC2COc3ccccc3O2)n1 (configuration not stated) returned DPM-DC inhibit inactive, PMK inhibit 5, Fluor 339 460 1.1, A340 absorber 1, Spn MK inh 3 and NADH enzymes 3%.
`O=C(CCn1c(=O)oc2ccccc21)N1CCN(C(c2ccccc2)c2ccccc2)CC1` gave DPM-DC inhibit inactive, PMK inhibit 18, Fluor 339 460 1.1, A340 absorber 0.98, Spn MK inh 0 and NADH enzymes 6%.
For CCOC(=O)C1CCN(Cc2ccc(OC)cc2OC)CC1 the results were DPM-DC inhibit inactive, PMK inhibit 0, Fluor 339 460 1.1, A340 absorber 1.1, Spn MK inh 51* and NADH enzymes 18%.
Screening COc1ccccc1N=c1oc2cc(O)ccc2cc1C(N)=O returned DPM-DC inhibit inactive, PMK inhibit 11, Fluor 339 460 3.6*, A340 absorber 1.1, Spn MK inh 5 and NADH enzymes 15%.
Screening C=C1CSc2nc(=O)c3c4c(sc3n21)CCC4 returned DPM-DC inhibit inactive, PMK inhibit 0, Fluor 339 460 1.1, A340 absorber 1.1, Spn MK inh 0 and NADH enzymes 0%.
For N#CC1=C(N)OC2=C(C(=O)CCC2)C1Cc1ccccc1 (configuration not stated) the results were DPM-DC inhibit inactive, PMK inhibit 7, Fluor 339 460 1.1, A340 absorber 0.99, Spn MK inh 3 and NADH enzymes 3%.
`COc1ccc(N(CC(=O)Nc2ccc(C)cn2)S(=O)(=O)c2c(C)noc2C)cc1` gave DPM-DC inhibit inactive, PMK inhibit 14, Fluor 339 460 1.1, A340 absorber 0.99, Spn MK inh 10 and NADH enzymes 8%.
`COC(=O)c1ccc(CSc2ncnc3c2sc2nc(N4CCOCC4)c4c(c23)CCCC4)o1` gave PMK inhibit 0, Fluor 339 460 2.1*, A340 absorber 1.1, Spn MK inh 0 and NADH enzymes 0%.
COc1ccccc1C(=O)NC(C)C(c1cccs1)N1CCOCC1 (configuration not stated) was read as DPM-DC inhibit inactive, PMK inhibit 12, Fluor 339 460 0.87, A340 absorber 1, Spn MK inh 0 and NADH enzymes 10%.
Screening CC(NC(=O)Nc1ccc(O)cc1)(C(F)(F)F)C(F)(F)F returned DPM-DC inhibit inactive, PMK inhibit 4, Fluor 339 460 1.1, A340 absorber 1, Spn MK inh 0 and NADH enzymes 1%.
Screening Cc1c(NC(=O)CN2CCN(C(c3ccccc3)c3ccccc3)CC2)c(=O)n(-c2ccccc2)n1C returned DPM-DC inhibit inactive, PMK inhibit 10, Fluor 339 460 1.1, A340 absorber 1.1, Spn MK inh 8 and NADH enzymes 6%.
For Nc1ccc2oc(-c3cccc(Br)c3)nc2c1 the results were PMK inhibit 1, Fluor 339 460 2*, A340 absorber 1.1, Spn MK inh 9 and NADH enzymes 5%.
For O=S(=O)(Nc1ccc(C(F)(F)F)cc1)c1cnc[nH]1 the results were DPM-DC inhibit active, PMK inhibit 8, Fluor 339 460 0.63, A340 absorber 0.99, Spn MK inh 12 and NADH enzymes 20%.
For O=C(CSCCO)Nc1ccc(C2CCCCC2)cc1 the results were DPM-DC inhibit inactive, PMK inhibit 4, Fluor 339 460 1.1, A340 absorber 1.1, Spn MK inh 4 and NADH enzymes 3%.
For N#Cc1cc2c(=O)n3ccccc3nc2n(Cc2cccnc2)c1=O the results were PMK inhibit 9, Fluor 339 460 3.8*, A340 absorber 1.1, Spn MK inh 7 and NADH enzymes 8%.
`O=C(Nc1ccc2c(c1)OCCO2)C1CCN(c2cnccn2)CC1` gave DPM-DC inhibit inactive, PMK inhibit 13, Fluor 339 460 1.6, A340 absorber 1, Spn MK inh 0 and NADH enzymes 8%.
For CSC1=NC(NCCCO)c2c(sc3c2CC(C)(C)OC3)N1 (configuration not stated) the results were DPM-DC inhibit inactive, PMK inhibit 7, Fluor 339 460 2.9*, A340 absorber 1, Spn MK inh 8 and NADH enzymes 10%.

From PubChem BioAssay
